The subject of experiment [1] is PRMT1 (protein arginine N-methyltransferase 1). Description: small molecules binding arginine methyltransferase PRMT1 – biochemical, small-molecule microarray, 635 nm fluorescence, primary screen (AID 1088).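 Note: binding of Prmt1 protein to compounds spotted on small-molecule microarray slides.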 Conditions: higher = more signal.
A short description of experiment [2]: growth effects on S. cerevisiae YJM789 – YJM789 clinical isolate, OD600, 24 h, basal, primary screen (AID 1089).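 Note: growth of clinical yeast isolate S. cerevisiae YJM 789 seeded 1000 cells per well; test concentration not given here.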 Conditions: higher = more signal, called active from +8 up or from −8 down.
A short description of experiment [3]: S. pombe growth modifiers, basal conditions – strain 972, OD600, 24 h, no modulator, primary screen (AID 1090).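 Note: basal condition with compound alone and no growth modifier present; test concentration not given here.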 The conditions noted are these: S. pombe 972 growth, higher = more signal, called active from +8 up or from −8 down.
The nature of experiment [4]: budding yeast growth modifiers under rapamycin – strain BY4716, OD600, 96 h, primary screen (AID 1091). Note: test concentration not given here. The conditions noted are these: S. cerevisiae BY4716 + rapamycin, higher = more signal, called active from +8 up or from −8 down.
Experiment [5] addresses Torsin-1A-interacting protein 2 (Homo sapiens) (UniProt Q8NFQ8). The experiment can be described thus: small molecules binding lysate-expressed LULL1 – cell lysate, human LULL1 lysate, 635/667 nm fluorescence, primary screen (AID 1092).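 Note: probe is lysate of COS7 cells overexpressing human LULL1; score merges per-feature 667 nm fluorescence with signal-to-noise.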 Conditions: small-molecule microarray, hLULL1 lysate binding, 635 nm fluorescence; higher = more signal.
Experiment [6] can be described thus: optical density change of DRC41 E. coli – strain DRC41, OD650, 24 h, E. coli filamentation project, primary screen (AID 1093).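 Note: MC1000 strain lacking acrAB efflux and sulA so SOS filamentation is blocked; test concentration not given here.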 The conditions noted are these: E. coli DRC41 growth, higher = more signal, called active from +8 up or from −8 down.
Experiment [7] can be described thus: probe aLefty2 binding to arrayed compounds – biochemical, biotinylated probe, 635/667 nm fluorescence, primary screen (AID 1094).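 Note: score merges spot fluorescence near 667 nm with spot signal-to-noise ratio.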 Conditions: small-molecule microarray, higher = more signal.
Experiment [8] concerns Noggin (protein binding on small-molecule microarray). Description: small molecules binding Noggin protein – biochemical, 635/667 nm fluorescence, primary screen (AID 1095).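 Note: score merges 667 nm feature fluorescence with signal to noise over triplicate slides.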 The conditions noted are these: 635 nm fluorescence, higher = more signal.
Experiment [9] deals with Neurogenic locus notch homolog protein 3 (Homo sapiens) (UniProt Q9UM47). The experiment can be described thus: small molecules binding NOTCH3 protein – biochemical, 635/667 nm fluorescence, primary screen (AID 1096). Conditions: small-molecule microarray, 635 nm fluorescence, higher = more signal.
Experiment [10] in a line: probe aEGFR binding to arrayed compounds – biochemical, biotinylated probe, 635/667 nm fluorescence, primary screen (AID 1097).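 Note: probe is a biotinylated anti-EGFR antibody binding compounds printed on slides; score combines fluorescence near 667 nm and signal to noise of each spot.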 Conditions: small-molecule microarray, higher = more signal.

Active and inactive are the calls of the source.

Chain of Torsin-1A-interacting protein 2 (Homo sapiens) (Q8NFQ8 whole entry, looked up): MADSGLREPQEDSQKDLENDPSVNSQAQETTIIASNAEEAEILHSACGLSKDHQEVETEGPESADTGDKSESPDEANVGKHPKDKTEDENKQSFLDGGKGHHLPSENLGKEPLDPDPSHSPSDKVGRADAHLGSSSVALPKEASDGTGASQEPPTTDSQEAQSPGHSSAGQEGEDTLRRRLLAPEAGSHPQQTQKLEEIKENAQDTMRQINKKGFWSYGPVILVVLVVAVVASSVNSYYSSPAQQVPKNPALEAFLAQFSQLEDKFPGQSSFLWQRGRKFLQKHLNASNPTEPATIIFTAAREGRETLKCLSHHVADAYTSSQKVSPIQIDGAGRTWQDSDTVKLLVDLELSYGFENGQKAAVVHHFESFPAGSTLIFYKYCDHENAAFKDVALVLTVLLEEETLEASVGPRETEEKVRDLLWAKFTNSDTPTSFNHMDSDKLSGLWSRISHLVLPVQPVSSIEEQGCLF
Chain of Neurogenic locus notch homolog protein 3 (Homo sapiens) (Q9UM47 whole entry, looked up): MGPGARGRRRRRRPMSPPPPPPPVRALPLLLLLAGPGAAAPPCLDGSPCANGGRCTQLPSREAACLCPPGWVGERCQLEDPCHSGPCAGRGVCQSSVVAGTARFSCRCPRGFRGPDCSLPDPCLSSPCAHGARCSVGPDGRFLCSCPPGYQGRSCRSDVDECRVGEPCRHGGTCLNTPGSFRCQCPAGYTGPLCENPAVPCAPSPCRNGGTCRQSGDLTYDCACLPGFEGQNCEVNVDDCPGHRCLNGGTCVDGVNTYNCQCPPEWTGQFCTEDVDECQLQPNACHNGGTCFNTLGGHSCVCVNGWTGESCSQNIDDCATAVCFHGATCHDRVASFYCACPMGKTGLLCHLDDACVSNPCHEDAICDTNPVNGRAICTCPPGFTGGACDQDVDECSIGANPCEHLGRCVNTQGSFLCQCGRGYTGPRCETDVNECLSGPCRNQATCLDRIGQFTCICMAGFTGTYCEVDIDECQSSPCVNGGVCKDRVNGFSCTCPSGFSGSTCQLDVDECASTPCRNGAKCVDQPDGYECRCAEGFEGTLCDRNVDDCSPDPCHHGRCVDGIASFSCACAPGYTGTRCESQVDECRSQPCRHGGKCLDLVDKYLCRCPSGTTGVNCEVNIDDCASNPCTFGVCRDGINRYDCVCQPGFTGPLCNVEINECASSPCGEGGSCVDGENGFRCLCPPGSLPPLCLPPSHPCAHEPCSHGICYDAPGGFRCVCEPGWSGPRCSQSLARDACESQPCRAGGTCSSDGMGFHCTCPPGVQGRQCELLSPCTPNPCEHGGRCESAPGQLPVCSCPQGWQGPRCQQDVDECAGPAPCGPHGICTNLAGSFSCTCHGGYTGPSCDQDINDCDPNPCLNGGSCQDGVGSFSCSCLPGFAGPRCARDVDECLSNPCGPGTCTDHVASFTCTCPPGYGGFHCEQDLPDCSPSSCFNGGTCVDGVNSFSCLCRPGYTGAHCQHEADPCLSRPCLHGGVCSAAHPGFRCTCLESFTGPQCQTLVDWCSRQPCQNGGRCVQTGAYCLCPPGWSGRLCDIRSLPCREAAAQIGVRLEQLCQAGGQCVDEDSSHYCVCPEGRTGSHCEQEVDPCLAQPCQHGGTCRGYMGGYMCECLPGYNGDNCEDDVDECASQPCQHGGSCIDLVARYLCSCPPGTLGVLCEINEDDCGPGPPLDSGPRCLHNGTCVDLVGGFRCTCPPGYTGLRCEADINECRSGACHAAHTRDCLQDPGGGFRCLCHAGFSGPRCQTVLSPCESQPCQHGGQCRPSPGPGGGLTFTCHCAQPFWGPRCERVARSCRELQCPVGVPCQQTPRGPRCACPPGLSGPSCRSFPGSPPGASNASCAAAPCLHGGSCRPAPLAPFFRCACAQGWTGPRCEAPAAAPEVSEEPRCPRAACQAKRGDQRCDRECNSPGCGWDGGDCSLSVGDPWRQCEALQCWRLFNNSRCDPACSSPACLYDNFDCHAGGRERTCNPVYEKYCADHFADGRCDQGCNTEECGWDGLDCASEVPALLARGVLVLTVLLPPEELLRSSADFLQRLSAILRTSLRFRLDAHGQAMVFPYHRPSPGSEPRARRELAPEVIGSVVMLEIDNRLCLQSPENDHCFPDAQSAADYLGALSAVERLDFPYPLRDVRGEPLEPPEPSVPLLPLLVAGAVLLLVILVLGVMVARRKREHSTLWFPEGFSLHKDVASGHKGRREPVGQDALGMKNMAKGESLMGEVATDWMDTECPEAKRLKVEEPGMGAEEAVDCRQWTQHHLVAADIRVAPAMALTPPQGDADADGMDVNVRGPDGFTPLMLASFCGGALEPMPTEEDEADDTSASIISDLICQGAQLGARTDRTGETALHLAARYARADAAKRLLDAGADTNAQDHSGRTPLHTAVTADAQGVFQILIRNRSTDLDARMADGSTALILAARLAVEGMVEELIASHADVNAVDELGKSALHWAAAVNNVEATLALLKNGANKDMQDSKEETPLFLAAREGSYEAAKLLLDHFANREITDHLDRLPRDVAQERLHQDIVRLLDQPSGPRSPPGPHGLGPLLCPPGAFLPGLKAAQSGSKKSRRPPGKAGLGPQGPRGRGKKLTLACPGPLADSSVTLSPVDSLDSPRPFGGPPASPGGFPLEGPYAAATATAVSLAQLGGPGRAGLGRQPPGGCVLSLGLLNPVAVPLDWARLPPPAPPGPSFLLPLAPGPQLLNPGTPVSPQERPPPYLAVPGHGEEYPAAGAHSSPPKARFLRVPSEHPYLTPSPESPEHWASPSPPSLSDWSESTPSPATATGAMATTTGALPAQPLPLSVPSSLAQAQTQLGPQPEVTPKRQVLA

As to `CO[C@H]1COC(=O)[C@H](C)COC(=O)CC=C[C@@H](C)[C@H](OC)COC(=O)CC=C[C@@H]1C`, the composite z-score in experiment [1] was 0.438; in experiment [5], -0.798; in experiment [7] it was -0.233; in experiment [8], 0.638; in [9] it was 0.336; in experiment [10] it was -0.0302. For the same compound, the z-score in [2] was 0.0305 (inactive); in experiment [3], -0.818 (inactive); in experiment [4], -0.147 (inactive); in experiment [6], 0.614 (inactive).
On to `COC(=O)C1(C)C=C2C(=C(c3ccccc3)C(=O)C2C)CN1` (stereo not given), for which the composite z-score is -0.722 in experiment [1]; 0.517 in [5]; 0.498 in experiment [7]; -1.44 in [8]; -0.904 in [9]; 0.0003 in [10]. Besides, the z-score in experiment [2] is -0.269 (inactive); in [3], 0.14 (inactive); in experiment [4], 0.654 (inactive); in experiment [6] it was -0.269 (inactive).
As to `O=C(NN=C1C[C@@H](O)[C@@H](O)[C@@H]2[C@@H]3C(=O)N(c4cccc(Oc5ccccc5)c4)C(=O)[C@@H]3CC[C@H]12)OCc1ccccc1`, the composite z-score in experiment [1] is -0.425; in [5] it was 0.415; in experiment [7], -0.0812; in [8] it was 0.53; in [9], 0.305; in [10] it was -0.152. In addition, the z-score is 0.686 (inactive) in experiment [2], -0.141 (inactive) in experiment [3], -0.669 (inactive) in experiment [4] and 1.24 (inactive) in experiment [6].
`COC(=O)CC=C[C@@H](C)[C@@H](C=NO[C@@H](C)c1cc(-c2c(C)cc(C)cc2C)no1)OC`: the composite z-score in [1] was -1.43; in [5] it was -1.2; in experiment [7], -0.047; in experiment [8], -0.119; in [9] it was -0.75; in experiment [10], -0.419. The z-score in experiment [2] is -0.0365 (inactive); in [3], -0.875 (inactive); in experiment [4], 0.599 (inactive); in [6], -0.622 (inactive).
As for `O=C1[C@H]2[C@H]3[C@H](O)[C@H](O)CC(=NO[C@@H]4O[C@H](CO)[C@@H](O)[C@H](O)[C@H]4O)[C@@H]3CC[C@H]2C(=O)N1Cc1ccc2c(c1)OCO2`, the composite z-score in experiment [1] was 0.843; in experiment [5], 1.55; in experiment [7] it was -0.0991; in experiment [8] it was 0.388; in experiment [9], 0.786; in [10], -0.0007. The z-score in experiment [2] was -0.0622 (inactive); in experiment [3], 0.374 (inactive); in experiment [4] it was 0.35 (inactive); in experiment [6], -0.244 (inactive).
Consider `O=C1O[C@@H](c2ccccc2)[C@@H](c2ccccc2)N2[C@@H](c3ccccc3OCCO)[C@]3(C(=O)Nc4ccc(C#CCCO)cc43)[C@@H](C(=O)O)[C@H]12`, for which the composite z-score was 1.54 in [1]; 2.47 in experiment [5]; -0.3 in experiment [7]; 0.573 in experiment [8]; 1.12 in experiment [9]; -0.352 in [10]. The z-score in experiment [2] is 1.14 (inactive); in [3] it was -0.82 (inactive); in experiment [4], -0.103 (inactive); in experiment [6], 0.481 (inactive).
Regarding `COCC(=C=CC[C@@H](O)c1ccccc1OCCO)CCO`, the composite z-score in experiment [1] was 0.68; in experiment [5], 2.36; in experiment [7], 0.0378; in experiment [8], 0.436; in experiment [9], 0.442; in [10] it was -0.0332. The z-score in experiment [2] is 0.621 (inactive); in [3] it was 0.0008 (inactive); in experiment [4], 0.199 (inactive); in experiment [6], 0.71 (inactive).
`O=C1C[C@@H](O)[C@@H](O)[C@@H]2[C@@H]3C(=O)N(c4ccc(F)cc4F)C(=O)[C@@H]3CC[C@@H]12`: the composite z-score in [1] is 0.306; in [5], 0.662; in experiment [7], 0.0424; in experiment [8], 0.438; in experiment [9], 0.65; in [10], -0.109. The z-score in experiment [2] was -0.168 (inactive); in experiment [3] it was -0.413 (inactive); in experiment [4], -0.0694 (inactive); in [6], 0.315 (inactive).
As to `COc1ccc(O[C@H]2C=C[C@@H](c3ccccc3)O[C@@H]2COC(=O)CCC(C)=NOC(C)CN2CCCCc3nc(C)c(C)cc32)cc1` (stereo not given in full), the composite z-score was -0.285 in experiment [1]; 0.283 in [5]; -0.0769 in [7]; 0.294 in [8]; -1.33 in [9]; -0.0614 in [10]. In addition, the z-score was -0.258 (inactive) in experiment [2], -1.87 (inactive) in experiment [3], -0.889 (inactive) in experiment [4] and 1.14 (inactive) in experiment [6].
Regarding `C=CC[C@]1(C(=O)NCc2ccccc2)N=C(c2ccc(OCCCO)cc2)O[C@H]1c1ccccc1`, the composite z-score in experiment [1] is 1.55; in experiment [5], 3.28; in experiment [7], -0.0238; in experiment [8], 0.119; in [9], 0.778; in experiment [10], -0.137. Besides, the z-score was 0.159 (inactive) in experiment [2], -0.46 (inactive) in [3], 6.37 (inactive) in experiment [4] and 0.568 (inactive) in [6].
As for `O=C1[C@H]2[C@H]3[C@H](O)[C@H](O)CC(=NO[C@@H]4O[C@H](CO)[C@@H](O)[C@H](O)[C@H]4O)[C@@H]3CC[C@H]2C(=O)N1Cc1ccccc1`, the composite z-score in experiment [1] was 0.346; in experiment [5] it was 0.218; in [7], -0.103; in experiment [8], 0.574; in experiment [9] it was 0.433; in [10] it was 0.0673. The z-score in experiment [2] was -0.3 (inactive); in experiment [3], -0.13 (inactive); in experiment [4], -0.556 (inactive); in experiment [6], 0.0628 (inactive).
Regarding `COc1cccc([C@@H]2Oc3ccc(Br)cc3C(=O)[C@H]2O)c1`, the composite z-score was -0.366 in experiment [1]; 1.49 in experiment [5]; -0.0615 in experiment [7]; 1.13 in experiment [8]; 0.834 in experiment [9]; -0.0828 in [10]. Also, the z-score in experiment [2] is -2.84 (inactive); in experiment [3], -10.6 (active); in experiment [4] it was -1.5 (inactive); in experiment [6], 0.9 (inactive).
On to `CS(=O)(=O)CCOC(=O)C1=CC(CCCO)=CC(c2cccs2)N(Cc2cccc(OC(F)(F)F)c2)C=C1C(=O)OCCS(C)(=O)=O` (stereo not given), for which the composite z-score came out at 1.57 in [1]; 2.17 in experiment [5]; 0.0651 in experiment [7]; 0.025 in [8]; 0.993 in [9]; 0.0269 in experiment [10]. Moreover, the z-score in experiment [2] is -0.522 (inactive); in experiment [3], -2.82 (inactive); in [4], -1.34 (inactive); in experiment [6] it was -0.0221 (inactive).
Consider `O=C1[C@H]2[C@H]3[C@H](O)[C@H](O)CC(=NO[C@@H]4O[C@H](CO)[C@@H](O)[C@H](O)[C@H]4O)[C@H]3CC[C@H]2C(=O)N1Cc1ccccc1`, for which the composite z-score in experiment [1] was 1.46; in experiment [5] it was 0.903; in [7], -0.0015; in experiment [8], 1.02; in experiment [9] it was 0.669; in experiment [10], -0.0565. For the same compound, the z-score in experiment [2] was -0.509 (inactive); in [3], -0.468 (inactive); in experiment [4], -0.987 (inactive); in experiment [6] it was -0.61 (inactive).

For the origin of these results see PubChem BioAssay.
